Source: the supplement of paper PMC3334620
Whole data set: some 33,000 sequences, median “E-score (-0.5 to 0.5)” near -0.021, cut for the highest 2% near 0.32. The list comes from a sample in which the highest values are over-represented; it also holds similar and randomly drawn sequences.

What follows are sequences tested against T1, Zap1 (UniProt P47043) (assay: PBM E-score (8-mer binding enrichment) (E-score (-0.5 to 0.5)); higher = stronger / more preferred TF binding). Settings: protein concentration: 200 nM; construct: GST-full length.
T1 sequence: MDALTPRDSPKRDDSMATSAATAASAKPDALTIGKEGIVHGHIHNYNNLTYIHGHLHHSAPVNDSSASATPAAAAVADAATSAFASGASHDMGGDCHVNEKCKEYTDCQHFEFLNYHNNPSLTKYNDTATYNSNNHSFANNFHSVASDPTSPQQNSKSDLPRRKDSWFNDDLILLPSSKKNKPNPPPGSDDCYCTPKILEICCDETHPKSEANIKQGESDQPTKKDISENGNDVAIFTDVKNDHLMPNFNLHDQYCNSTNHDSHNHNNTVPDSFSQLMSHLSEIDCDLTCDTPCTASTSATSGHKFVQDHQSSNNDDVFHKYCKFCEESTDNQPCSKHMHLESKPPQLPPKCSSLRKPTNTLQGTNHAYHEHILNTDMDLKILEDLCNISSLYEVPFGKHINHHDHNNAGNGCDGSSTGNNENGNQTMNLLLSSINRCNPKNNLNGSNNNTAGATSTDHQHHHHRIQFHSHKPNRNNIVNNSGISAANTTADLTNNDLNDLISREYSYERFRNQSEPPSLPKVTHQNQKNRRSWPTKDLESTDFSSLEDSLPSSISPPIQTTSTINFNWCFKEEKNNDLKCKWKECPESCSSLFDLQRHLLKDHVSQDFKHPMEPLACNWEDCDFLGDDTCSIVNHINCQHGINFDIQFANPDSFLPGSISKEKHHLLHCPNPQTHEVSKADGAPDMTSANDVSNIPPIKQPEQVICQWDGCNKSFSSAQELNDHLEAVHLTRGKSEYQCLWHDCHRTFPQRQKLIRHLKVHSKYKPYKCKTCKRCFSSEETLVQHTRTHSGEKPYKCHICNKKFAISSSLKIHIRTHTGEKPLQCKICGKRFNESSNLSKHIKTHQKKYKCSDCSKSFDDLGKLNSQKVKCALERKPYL
Method: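 Universal 'all 10-mer' protein binding microarrays (Agilent AMADID 015681) probed with GST-tagged S. cerevisiae TFs (full-length or DBD) made by in vitro transcription/translation (PURExpress), about 100-200 nM. Bound TF was detected with fluorescent anti-GST. Each ungapped 8-mer (which stands for itself and its reverse complement) is scored by the PBM enrichment score (E-score), a modified Wilcoxon-Mann-Whitney statistic from -0.5 to +0.5, computed with the Universal PBM Analysis Suite. Scale: above 0.35 generally sequence-specific binding.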

| Sequence | PBM E-score |
| --- | --- |
| CCTCAATA | 0.0804 |
| GAGACCAC | 0.15 |
| AAAGGTTC | 0.293 |
| AAGACCCA | 0.142 |
| ACCTTAAA | 0.247 |
| AGCAAAAG | -0.146 |
| AAGGTTGA | 0.149 |
| GACCCTCA | 0.189 |
| TAACCACA | 0.417 |
| ATACACGC | -0.091 |
| AACTTGAG | -0.143 |
| AAAAGGGC | 0.149 |
| AAGGTACG | 0.0328 |
| CGTCCATA | 0.125 |
| AGTAACGA | 0.0604 |
| ACAACTAT | 0.204 |
| GACCTCGA | 0.277 |
| CACAACCG | 0.289 |
| CCGACCTC | -0.0902 |
| CACTAGCA | -0.00655 |
| AAAGGGTG | 0.247 |
| GAGGGGTA | 0.245 |
| AAACCAAA | 0.254 |
| AACCTTAT | 0.312 |
| ATGGAGCC | -0.222 |

| Sequence | PBM E-score |
| --- | --- |
| CGTATCGA | -0.133 |
| AAGGTATC | 0.255 |
| AATCCTTG | 0.0209 |
| CCCTTTTA | 0.0826 |
| GGGTTACA | 0.468 |
| GACTGAAC | -0.199 |
| ACCTTGCG | 0.284 |
| CCAGAACA | -0.00016 |
| CAGGGTAG | 0.306 |
| AACACAGT | -0.00444 |
| ACCTACCC | 0.316 |
| GGGTACTA | 0.335 |
| ACGGGTTG | 0.158 |
| ATAGGTAG | 0.172 |
| CGGGGTTA | 0.474 |
| CTAACCAC | 0.325 |
| GGCAACCA | 0.116 |
| AAAGGGGT | 0.32 |
| AACCTTCA | 0.368 |
| CTAACCGA | -0.035 |
| CAGGTAAC | 0.254 |
| ACCAGCGC | -0.0562 |
| GATAGAGC | -0.0954 |
| AAATGAAA | 0.23 |
| TTAACCAA | 0.317 |

| Sequence | PBM E-score |
| --- | --- |
| AAGTACGC | -0.152 |
| ACCACCGA | 0.172 |
| TTCTTAAA | -0.028 |
| AGGGTGGG | 0.334 |
| TATCTAGA | 0.151 |
| TGGTACCA | 0.357 |
| AACCAAGT | 0.271 |
| ACAAAAGC | -0.0458 |
| ATGGTGCA | 0.0684 |
| TCAGCTCA | -0.00847 |
| CACCGCGA | 0.0268 |
| CAAGATGC | -0.0715 |
| AGCCTAAG | -0.216 |
| AAGTTGCT | -0.0577 |
| AGGGTAAC | 0.405 |
| CTAGGGAA | -0.037 |
| ATGGTACA | 0.08 |
| AGTCAGGC | -0.101 |
| TTTCAAAA | 0.321 |
| ACAACCAA | 0.267 |
| GCGCCTTA | -0.066 |
| GAAGGGTA | 0.421 |
| CTACCCCA | 0.139 |
| ATCCTCAC | 0.0272 |
| AGAGGCCG | -0.144 |

| Sequence | PBM E-score |
| --- | --- |
| ACTATGAT | -0.00467 |
| ACCCCAAG | 0.311 |
| GGTAACGA | 0.294 |
| GAGGGTGA | 0.126 |
| AACCACAG | 0.233 |
| CACGGTTA | 0.372 |
| CGGTTATA | 0.405 |
| AGGTTGTC | 0.242 |
| CTACCTGA | 0.00976 |
| AGCTTGGG | -0.06 |
| GAGTAACC | 0.399 |
| CGCCACTC | -0.113 |
| ATTCACTA | 0.0664 |
| ACCCTTAG | 0.432 |
| GAAGGGGA | -0.0649 |
| AGTGATGA | -0.0675 |
| TACGACGA | -0.0483 |
| ACCCTTGG | 0.365 |
| CGGTTGTA | 0.153 |
| GAGAATAA | 0.0442 |
| AGGTTATG | 0.475 |
| AGCGTCTA | -0.214 |
| CCCTCTCA | -0.23 |
